The values that follow come from PubChem BioAssay (NCATS).

Molecules are shown by their SMILES. Results filed as inconclusive are left out. Activity calls are given as the source filed them. Calls follow the shape of the dose curve; as a rule, active = well fitted inhibition curve with a large enough effect; inconclusive = small, poorly fitted or top-dose-only effect; inactive = flat fitted curve, though single readings scatter.

What all share (assay): qHTS profiling for inhibitors of Plasmodium falciparum proliferation (AID 504749); also: nearly all actives have a fitted effect of over 60% in size
Details in all cases: P. falciparum in erythrocytes, SYBR Green DNA, 72 h; series mostly up to 28.7 µM
On the technique in general: Quantitative high-throughput screening tests each substance at several concentrations.

One assay has as its system P94_40. The method in brief: (§1)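 SYBR Green fluorescence of parasite DNA, read after lysis and overnight dark incubation, measured growth over 72 h in erythrocyte culture at 0.3% parasitemia and 2.5% hematocrit. Data normalised to DMSO and 0.29 uM artemisinin, with plate-drift correction.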
In another assay the test system is PAD. The essentials:
as §1

The subject of a further assay is PC15. The method in brief:
as §1

The next assay concerns PC26. The essentials:
as §1

The test system of a further assay is PC49. The method in brief: as §1
A further assay relates to SC27B. The method in brief:
as §1

Another assay relates to TAB109. The essentials: as §1
The subject of a further assay is TAB113. The essentials:
as §1

The next assay concerns TAB165. The method in brief: as §1
The test system of the next assay is W2. The essentials:
as §1
Potency is read from the fitted curve at half-maximal effect.

For the compound `C1CCc2nnnn2CC1`, the Potency result in the assay on P94_40, with PAD, in the assay with PC15, with PC26, in the assay with PC49 and in the assay with SC27B was “inactive” each time. In addition, the Potency result with TAB109, in the assay on TAB113, in the assay with TAB165 and in the assay with W2 was “inactive” each time.

For `C[C@H](O)C(=O)Nc1c(I)c(C(=O)NC(CO)CO)c(I)c(C(=O)NC(CO)CO)c1I`, the Potency entry in the assay on P94_40, with PAD, with PC15, in the assay on PC26, in the assay on PC49 and in the assay on SC27B was “inactive” each time. Further, the Potency result with TAB109, in the assay with TAB113, in the assay on TAB165 and in the assay with W2 was “inactive” in each case.

Regarding `Cc1cccn2c(=O)c(-c3nnn[nH]3)cnc12`, the Potency entry in the assay with P94_40, in the assay with PAD, in the assay on PC15, in the assay with PC26, with PC49 and in the assay on SC27B was “inactive” throughout. Also, the Potency entry with TAB109, in the assay with TAB113, in the assay with TAB165 and in the assay on W2 was “inactive” throughout.

On to `Cc1ccnc(NS(=O)(=O)c2ccc(N)cc2)n1`, for which the Potency entry in the assay with P94_40, in the assay on PAD, in the assay with PC15, in the assay with PC26, in the assay with PC49 and with SC27B was “inactive” each time. The Potency result in the assay on TAB109, in the assay with TAB113, in the assay with TAB165 and in the assay with W2 was “inactive” each time.

Take `CN1C(CCl)Nc2cc(Cl)c(S(N)(=O)=O)cc2S1(=O)=O` (stereo not given): the Potency result in the assay on P94_40, in the assay with PAD, with PC15, in the assay with PC26, in the assay with PC49 and in the assay with SC27B was “inactive” each time. The Potency entry with TAB109, in the assay on TAB113, in the assay with TAB165 and in the assay on W2 was “inactive” each time.

Consider `O=C(O)CCCCC(=O)O`, for which the Potency result with P94_40, with PAD, in the assay on PC15, in the assay with PC26, in the assay with PC49 and in the assay on SC27B was “inactive” in each case. Further, the Potency entry with TAB109, in the assay with TAB113, in the assay with TAB165 and in the assay on W2 was “inactive” each time.

With `CC(C)(CO)[C@@H](O)C(=O)NCCCO`, the Potency result with P94_40, with PAD, with PC15, in the assay with PC26, in the assay with PC49 and in the assay on SC27B was “inactive” each time. Moreover, the Potency entry with TAB109, with TAB113, in the assay on TAB165 and with W2 was “inactive” each time.

As for `CC(=O)Oc1ccc(C(=C2CCCCC2)c2ccc(OC(C)=O)cc2)cc1`, the Potency result in the assay with P94_40, with PAD, in the assay on PC15, in the assay on PC26, in the assay with PC49 and in the assay on SC27B was “inactive” each time. Further, the Potency entry in the assay on TAB109, in the assay on TAB113, with TAB165 and in the assay with W2 was “inactive” in each case.

With `CC(=O)OCC(=O)NCCCOc1cccc(CN2CCCCC2)c1`, the Potency entry in the assay with P94_40, in the assay on PAD, with PC15, in the assay on PC26, with PC49 and in the assay with SC27B was “inactive” throughout. The Potency entry in the assay on TAB109, in the assay with TAB113, in the assay on TAB165 and with W2 was “inactive” in each case.

`CN1CCC[C@@H]1c1cccnc1`: the Potency entry in the assay on P94_40, in the assay with PAD, in the assay on PC15, in the assay on PC26, in the assay on PC49 and in the assay with SC27B was “inactive” each time. For the same compound, the Potency result with TAB109, in the assay with TAB113, in the assay with TAB165 and in the assay on W2 was “inactive” each time.

With `CCN(CC)C(=O)N1CCN(C)CC1`, the Potency result with P94_40, in the assay with PAD, with PC15, in the assay on PC26, in the assay with PC49 and with SC27B was “inactive” in each case. Further, the Potency result with TAB109, in the assay on TAB113, in the assay with TAB165 and in the assay with W2 was “inactive” each time.

As for `C=CCc1ccc(O)c(OC)c1`, the Potency entry with P94_40, in the assay on PAD, in the assay on PC15, with PC26, in the assay with PC49 and with SC27B was “inactive” each time. Further, the Potency entry in the assay on TAB109, with TAB113, in the assay on TAB165 and in the assay with W2 was “inactive” in each case.

On to `CCCCC(CC)CN=C(N)NC(N)=NCCCCCCN=C(N)NC(N)=NCC(CC)CCCC` (stereo not given), for which the Potency in the assay with P94_40 was 1260 nM (active); in the assay on PAD, 891 nM (active); with PC15 it was 2820 nM (active); in the assay with PC26 it was 1510 nM (active); with PC49, 2240 nM (active); in the assay on SC27B it was 2000 nM (active). Further, the Potency is 1120 nM (active) with TAB109, 1780 nM (active) with TAB113, 1260 nM (active) in the assay with TAB165 and 1070 nM (active) with W2.

As to `O=C1CCC(c2ccc(-n3ccnc3)cc2)=NN1`, the Potency result with P94_40, in the assay with PAD, in the assay with PC15, in the assay on PC26, in the assay with PC49 and in the assay on SC27B was “inactive” throughout. Further, the Potency result in the assay with TAB109, in the assay with TAB113, in the assay on TAB165 and in the assay with W2 was “inactive” in each case.

`Oc1c(Cl)cc(Cl)cc1Sc1cc(Cl)cc(Cl)c1O`: the Potency result with P94_40, with PAD, in the assay with PC15, in the assay with PC26, in the assay with PC49 and in the assay on SC27B was “inactive” in each case. Further, the Potency result in the assay with TAB109, in the assay on TAB113, with TAB165 and in the assay on W2 was “inactive” throughout.

`Nc1ccc(C(=O)O)cc1`: the Potency entry in the assay on P94_40, in the assay with PAD, in the assay with PC15, with PC26, in the assay on PC49 and in the assay on SC27B was “inactive” each time. The Potency entry in the assay with TAB109, with TAB113, with TAB165 and in the assay with W2 was “inactive” throughout.

Consider `O=C(COc1ccc(Cl)cc1)N1CCN(Cc2ccc3c(c2)OCO3)CC1`, for which the Potency entry with P94_40, with PAD, with PC15, in the assay on PC26, in the assay on PC49 and in the assay on SC27B was “inactive” each time. In addition, the Potency result in the assay with TAB109, in the assay on TAB113, with TAB165 and with W2 was “inactive” throughout.
